Molecules are shown by their SMILES. Measured potencies and affinities stand elsewhere. Active and inactive are the calls of the source. No rule for the calls is given here.

A short description of the test: THP-1 cell cytotoxicity, dose response, cytotoxicity control, set 3 (AID 504852). To be noted: THP-1 cell viability, cytotoxicity CC50; series mostly up to 100 µM.
Take `Nc1cc(=O)[nH]c(SCC(=O)NC2CCCCC2)n1`: the compound was called inactive.

As to `Cc1nc(SCC(=O)NCCC(C)C)[nH]c(=O)c1C`, the call was inactive.

Turning to `Cc1nc(SCC(N)=O)[nH]c(=O)c1C`, the result was inactive.

As for `CCC(Sc1nc2ccccc2c(=O)[nH]1)C(=O)Nc1cccc(OC)c1` (stereo unspecified), the compound was classed as inactive.

For the compound `O=C(CSc1nc2c(c(=O)[nH]1)CCC2)NC1CCCCC1`, the compound was classed as inactive.

Consider `COc1ccc(NC(=O)CSc2nc3ccccc3c(=O)[nH]2)cc1`, for which the compound was classed as inactive.

Consider `Cc1c[nH]c(=S)[nH]c1=O`, for which the call was inactive.

For `O=C(CSc1nc2ccccc2c(=O)[nH]1)N1CCOCC1`, the result was inactive.

For `Cc1cc(=O)[nH]c(=S)[nH]1`, the outcome was inactive.

Turning to `O=C(CSc1nc2ccccc2c(=O)[nH]1)NC1CCCC1`, the outcome was inactive.

Regarding `Cc1cnc(SCC(=O)NC2CCCCC2)[nH]c1=O`, the outcome was inactive.

Take `Cc1nc(SCC(=O)NC2CCCC2)[nH]c(=O)c1C`: the call was inactive.

For `O=C(CSc1ncccn1)NC1CCCCC1`, the call was inactive.

As to `CCC(Sc1nc2c(c(=O)[nH]1)CCC2)C(=O)Nc1cccc(OC)c1` (stereo unspecified), the result was inactive.

As to `O=C(CSc1nccc(=O)[nH]1)NC1CCCCC1`, the compound was called inactive.

Turning to `Cc1cc(=O)[nH]c(SCC(=O)NC2CCCCC2)n1`, the outcome was inactive.

On to `O=C(CSc1nc2ccccc2c(=O)[nH]1)NC1CCCCC1`, for which the compound was called inactive.

Take `CCSc1nc(C)c(C)c(=O)[nH]1`: the compound was called inactive.

`Cc1[nH]c(=S)[nH]c(=O)c1C`: the compound was called inactive.

In the case of `CCOC(=O)CSc1nc(C)c(C)c(=O)[nH]1`, the outcome was inactive.

`Cc1ccc(NC(=O)CSc2nc3ccccc3c(=O)[nH]2)cc1Cl`: the compound was called inactive.

Regarding `Cc1nc(SCc2ccccc2Cl)[nH]c(=O)c1C`, the result was inactive.

With `O=c1[nH]c(=S)[nH]c2ccccc12`, the compound was called inactive.

In the case of `O=c1[nH]c(SCc2ccccc2Cl)nc2c1CCCC2`, the compound was classed as inactive.

As to `COc1cccc(NC(=O)CSc2nc3c(c(=O)[nH]2)CCC3)c1`, the result was inactive.

For the compound `CC(C)CCNC(=O)CSc1nc2c(c(=O)[nH]1)CCC2`, the compound was classed as inactive.

As to `Cn1c(SCC(=O)NC2CCCCC2)nc2ccccc2c1=O`, the result was inactive.

With `CC(C)NC(=O)CSc1nc2ccccc2c(=O)[nH]1`, the call was inactive.

For the compound `CN(C)C(=O)CSc1nc2ccccc2c(=O)[nH]1`, the result was inactive.

In the case of `CN1CCC(NC(=O)CSc2nc3ccccc3c(=O)[nH]2)CC1`, the outcome was inactive.

In the case of `NC(=O)CSc1nc2ccccc2c(=O)[nH]1`, the compound was called inactive.
